p53 reactivation – mutant p53 re-activation in reporter cells | H1299 p53-A138V BP100-luciferase reporter, luminescence, 24 h | Potency, µM (doses to about 92.2 µM), inactives show top-dose activity change, positive = activation, usual class: activators | hit rate 0.063% among 320,000; further: % of control where 0% means no effect; nearly all actives have a fitted effect of over 45% in size
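H1299 (p53-null), stable ts p53-A138V + BP100-Luc; 1000 cells/well, Opti-MEM/10% FBS; cpd 4 pt, 1:5; 24 h, 37 deg C, 5% CO2; detection reagent 10 min RT; luminescence.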
NPC1 promoter act – NPC1 promoter activation. Huh7 NPC1 promoter luciferase reporter, 24 h. Potency, µM (top dose mostly 9.22 µM), for inactives: at the highest dose activation, actives largely listed as activators. hit rate 2.4% among 320,000. AID 485313; further: % of control where 0% means no effect; nearly all actives have a fitted effect of over 60% in size
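Readout is luciferase luminescence, reflecting NPC1 promoter activation in stably transfected Huh7 cells after 24 h compound exposure at 37 °C in reduced-serum medium with 10% FBS.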
FLuc counter – firefly luciferase modulation, counter-screen for miR-21 project; purified FLuc, Km substrates, luminescence inhibition; hit rate 6.9% among 360,000; Potency, µM (highest dose often 57.5 µM), without a hit: top-dose activity change, negative = inhibition, usual class: inhibitors; P08659;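 further: plate controls were vehicle for no effect and reference inhibitor for full effect; nearly all actives have a fitted effect of over 55% in size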
Target sequence (P08659 whole entry, looked up): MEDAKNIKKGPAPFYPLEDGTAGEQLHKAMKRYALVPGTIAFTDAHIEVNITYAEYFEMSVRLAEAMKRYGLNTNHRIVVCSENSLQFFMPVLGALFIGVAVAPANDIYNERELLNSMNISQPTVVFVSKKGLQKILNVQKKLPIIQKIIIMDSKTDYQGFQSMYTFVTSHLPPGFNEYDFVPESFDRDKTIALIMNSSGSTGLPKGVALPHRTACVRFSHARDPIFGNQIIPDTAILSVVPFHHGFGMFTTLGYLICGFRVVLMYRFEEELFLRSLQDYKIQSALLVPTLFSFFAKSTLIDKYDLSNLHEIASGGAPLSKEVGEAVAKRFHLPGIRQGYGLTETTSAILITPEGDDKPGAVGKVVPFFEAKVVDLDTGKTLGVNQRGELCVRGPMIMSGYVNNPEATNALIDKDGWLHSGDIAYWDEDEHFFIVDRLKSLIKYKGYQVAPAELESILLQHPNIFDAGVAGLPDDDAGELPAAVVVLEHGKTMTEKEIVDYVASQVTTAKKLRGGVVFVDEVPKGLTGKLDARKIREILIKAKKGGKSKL
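Purified P. pyralis luciferase, 10 nM final, with Km-level 10 uM D-luciferin and 10 uM ATP in 50 mM Tris acetate pH 7.5, 10 mM Mg acetate, 0.01% Tween-20, 0.05% BSA; 6-point qHTS titration about 60 µM downward; luminescence read.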
SMN2 splice up – increases expression of the SMN2 splice variant; HEK293 SMN2-luciferase splicing reporter, luminescence, 30-36 h; Potency, µM (series often up to 46.1 µM), for the others: at the top dose activity change, positive = activation, usual class: activators; hit rate 2.8% among 210,000; AID 1458; further: % of control where 0% means no effect; nearly all actives have a fitted effect of over 55% in size
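HEK293 cells carry an SMN2 minigene-luciferase reporter in which exon 7 inclusion puts luciferase in frame. Cells were seeded at 2000 cells/well, attached for 10-12 hours, then exposed to compounds for 30-36 hours at 37C before ONE-Glo luminescence.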
ELG1 genotox – induces genotoxicity in HEK293T cells with luciferase-tagged ELG1; HEK293T ELG1-luciferase reporter, luminescence, 16 h; Potency, µM (titrated, usually from 46 µM), inactives show top-dose activity change, positive = activation, most hits filed as activators; hit rate 1.3% among 330,000; further: % of control where 0% means no effect; nearly all actives have a fitted effect of over 60% in size
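16 hr compound incubation (37 °C, 5% CO2) of HEK293T cells carrying luciferase-tagged ELG1; luciferase then measured by ONE-Glo luminescence after 30 min at RT.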
Rab9 prom act – activates the Rab9 promoter; Huh7 Rab9 promoter-luciferase reporter, luminescence, 24 h; Potency, µM (top dose mostly 9.22 µM), for the others: top-dose activation, negative = inhibition, usual class: activators; hit rate 2.8% among 320,000; AID 485297; further: % of control where 0% means no effect; nearly all actives have a fitted effect of over 60% in size
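Huh7 cells stably carrying Rab9 promoter–luciferase reporter, plated 1500 cells/well, compound added after 2 h and incubated 24 h at 37 °C; luciferase luminescence then read after 10 min with detection reagent.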
Starred values were filed as active, the others as inactive; ? = inconclusive; nt = no result shown; [ ] = remark or other dose. An excerpt weighted towards active compounds, which were near 7.4% of everything screened. The call rests on the fitted dose curve; in most records, active means well fitted curve in the direction sought with a large enough effect; inconclusive means small, poorly fitted or top-dose-only effect, or another doubt; inactive means no such curve, though single readings can be large; an effect the other way counts as inactive or inconclusive. Potency means the concentration at half of the fitted maximal effect.

SMILES	p53 reactivation	NPC1 promoter act	FLuc counter	SMN2 splice up	ELG1 genotox	Rab9 prom act
COc1ccc(/C=C2/N=C(c3cccs3)OC2=O)cc1OC(C)C	3.3%	2.0%	6.75µM*	12.5%	-10.7%	-0.2%
CCOc1cccc2cc(C(=O)Oc3ccc(OC)cc3)c(=O)oc12	nt	-2.3%	?	nt	0.7%	-1.6%
CC(=O)Nc1ccc(SCC(=O)c2cc(C)n(Cc3cccs3)c2C)cc1	10.7%	13.1%	16.9µM*	-53.3%	?	?
Cn1nnc2c(NCc3ccco3)nccc21	1.9%	-1.8%	2.3%	-6.5%	1.7%	0.9%
COc1cccc([C@@H]2Oc3ccc(OC)cc3C(=O)[C@H]2OC(=O)Nc2ccc(C)c(Br)c2)c1	nt	nt	nt	9.0%	nt	nt
CCN1CCSc2ccc(C(=O)NC(C)c3ccccc3)cc21 (centres undefined)	nt	nt	-4.5%	11.1%	nt	nt
CCc1ccc(NC(=O)C2CCN(c3nn4cc(-c5ccc(OC)cc5)nc4s3)CC2)cc1	nt	nt	-2.6%	nt	nt	nt
O=Cc1ccc(OCc2ccccn2)cc1	?	-0.9%	?	15.8µM*	14.5%	-2.6%
O=C(N/N=C/c1cccc2ccccc12)c1n[nH]c2c1CCCC2	6.4%	-22.5%	-15.7%	10.0%	18.0%	-3.0%
COc1cc(/C=N/NC(=O)c2ccc(F)cc2)ccc1OC(=O)c1ccco1	16.8%	5.7%	?	4.5%	6.5%	-3.2%
Cn1c(C(=O)NCC2CCCO2)cc2oc3ccccc3c21 (centres undefined)	15.7%	2.82µM*	13.5µM*	6.1%	?	1.58µM*
Cc1ccnc(NC(=O)c2cc3ccccc3oc2=O)c1	14.0%	1.58µM*	0.849µM*	11.2µM*	?	1.12µM*
CCOC(=O)c1c(NC(=O)/C=C/c2ccc(OCC)c(OC)c2)sc2c1CCC2	nt	nt	-0.9%	13.3%	nt	nt
CC1=NOC(=O)/C1=C/c1ccc(O)c(Cl)c1	-2.3%	-0.5%	?	nt	-0.1%	-6.9%
N/C(=N\OC(=O)c1ccco1)c1ccccc1	?	21.5%	6.75µM*	22.4µM*	?	9.5%
C/C(=N\NC(=O)c1c(Cl)c(C)nn1C)c1cccc(NC(=O)COc2ccccc2)c1	-13.9%	10.0%	-0.7%	nt	-8.2%	9.8%
Cc1cc(C)n(-c2nnc(NC(C)(C)C)nn2)n1	?	?	21.3µM*	12.6µM*	?	3.16µM*
CC(C)CN1CCCC2(CCN(S(=O)(=O)c3ccccc3)CC2)C1	nt	nt	nt	4.8%	nt	nt
CC1CCC2(CC1)NC(=O)N(CC(=O)Nc1ccc3c(c1)OCCO3)C2=O (centres undefined)	2.6%	?	26.9µM*	?	?	3.55µM*
O=C(CSc1nc2c(oc3ccccc32)c(=O)[nH]1)Nc1cccc(Cl)c1	nt	nt	1.2µM*	20µM*	nt	nt
COc1ccc(N(/N=C2\Sc3ccccc3C2=O)C(C)=O)cc1	26.1%	10.5%	12µM*	15.8µM*	?	?
CCOC(=O)c1c(N2C(=O)Nc3ccccc3N2O)n[nH]c1-c1cccc(Cl)c1	-5.3%	-8.4%	?	-19.2%	-5.5%	15.4%
